Screening results: PubChem, National Center for Advancing Translational Sciences (NCATS)
Compounds with a hit are over-represented: about 7.5% of the library has one in this group of screens.
TSHR antagonist: blocks TSH signaling through the human TSH receptor; P16473; TSHR-expressing cells, TSH-stimulated cAMP HTRF, 2 h; active compounds read low; activity change, negative = inhibition, % at 11.5 µM; actives 0.2% (n = 330,000); AID 504810;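 active means activity change below a set negative limit, meaning inhibition stronger than a set level, cut at about -70% in these data; inconclusive means activity change between two set negative limits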
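Competitive HTRF cAMP read-out (cryptate anti-cAMP antibody, cAMP-d2; 30 min, room temperature) in freshly harvested TSHR cells. Compounds added before TSH at EC80 (4nM final), followed by 2 hours' incubation at 37 deg C.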
RORgamma inh: blocks mouse ROR gamma transcriptional activity; Potency, µM (titrated, usually from 53.6 µM), without a hit: at the highest dose activity change, negative = inhibition, usual class: inhibitors; Drosophila S2 Gal4-RORgamma UAS-luciferase reporter, 20 h; AID 2551; actives 5.4% (n = 310,000); P51450; further: potency means the concentration at half of the fitted maximal effect; nearly all actives have a fitted effect of over 60% in size
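Read-out: Photinus luciferase luminescence; inhibitors lower reporter signal. Insect Schneider cells with Gal4-ROR gamma fusion under metallothionein promoter, UAS reporter; 700 uM final copper sulfate induction, 20 hr, ambient temperature.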
ELG1 repair inh: inhibitors of ELG1-dependent DNA repair in HEK293T cells; HEK293T ELG1-luciferase reporter, luminescence, 16 h; DNA damage induced by 5-fluorouridine; Potency, µM (doses to about 46.1 µM), inactives show at the highest dose activity change, negative = inhibition, hits mostly inhibitors; actives 2.3% (n = 330,000); AID 504467; further: potency means the concentration at half of the fitted maximal effect; nearly all actives have a fitted effect of over 55% in size
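In this reporter screen, reduction of luminescence relative to DMSO vehicle indicated activity. Compounds and 5-fluorouridine were added together to 2,000 cells per well, incubated for 16 hr at 37 °C, then developed with ONE-Glo.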
VP16 counter: Gal4-VP16 reporter inhibition counter-screen; Drosophila S2 Gal4-VP16 UAS-luciferase, luminescence, 20 h; Potency, µM (doses to about 53.6 µM), for inactives: at the highest dose activity, negative = inhibition, hits mostly inhibitors; actives 3.5% (n = 310,000);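 further: Gal4-VP16 expression switched on by copper sulfate through the metallothionein promoter; potency means the concentration at half of the fitted maximal effect; nearly all actives have a fitted effect of over 50% in size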
B2AR arrestin: beta2AR (human) beta-arrestin recruitment activity | Potency, µM (titrated, usually from 46.1 µM), for inactives: top-dose activation, hits mostly activators | beta-arrestin recruitment to beta2AR, cell-based reporter | actives 0.02% (n = 330,000);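 further: potency means the concentration at half of the fitted maximal effect; 0% = DMSO controls and full agonism = EC100 isoproterenol or metaproterenol; nearly all actives have a fitted effect of over 65% in size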
Target sequence (P07550 whole entry, looked up): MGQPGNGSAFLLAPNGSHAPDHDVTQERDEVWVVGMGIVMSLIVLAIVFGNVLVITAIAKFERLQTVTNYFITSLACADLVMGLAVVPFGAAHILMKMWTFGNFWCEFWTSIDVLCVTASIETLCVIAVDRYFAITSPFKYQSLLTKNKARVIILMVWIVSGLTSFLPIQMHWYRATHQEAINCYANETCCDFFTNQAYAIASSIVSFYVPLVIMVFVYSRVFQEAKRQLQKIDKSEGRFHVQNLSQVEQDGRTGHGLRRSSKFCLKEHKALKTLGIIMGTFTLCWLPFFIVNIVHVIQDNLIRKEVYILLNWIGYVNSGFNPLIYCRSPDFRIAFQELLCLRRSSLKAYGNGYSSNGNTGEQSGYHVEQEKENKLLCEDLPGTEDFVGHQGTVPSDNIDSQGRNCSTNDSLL
* hit, by the source's call; u = inconclusive; x = no result given; [ ] = another dose, or the depositor's remark. Unless noted, the call rests on the fitted dose curve; in most records, active means well fitted curve in the direction sought with a large enough effect; inconclusive means small, poorly fitted or top-dose-only effect, or another doubt; inactive means no such curve, though single readings can be large; an effect the other way counts as inactive or inconclusive. Unless noted, on the % scale 0 is the no-effect control and ±100 the full control effect.

SMILES	TSHR antagonist	RORgamma inh	ELG1 repair inh	VP16 counter	B2AR arrestin
Nc1ccc2oc(-c3ccc4nc[nH]c4c3)nc2c1	8	u	u	u	0%
N#Cc1ccc(-c2ccc(F)cc2)nc1SCC(=O)Nc1sc2c(c1C#N)CCC2	0	-22%	6.5µM*	10%	0%
COc1ccc(C(=O)Nc2ccc3c(c2)C(=O)NC3=O)cc1	0	-19%	u	-13%	0%
CCC1CCCCN1S(=O)(=O)c1ccc(NC(=O)c2cccnc2)cc1 (stereo not given)	20	2%	13%	-3%	0%
CCOC(=O)/C(=N\Nc1ncnc2ccccc12)c1ccc(OC)cc1	-23	7.1µM*	u	14µM*	0%
CCCCCCCCCCCC[n+]1ccc2ccccc2c1	x	u	x	5µM*	x
Cc1ccc(NC(=S)NNC(=O)Cn2nc([N+](=O)[O-])cc2C)cc1	1	35%	0%	-3%	0%
NC(=O)NC(=O)COC(=O)CCCSc1nc2ccccc2s1	-8	11µM*	-16%	8.9µM*	-1%
COc1cc(OC)cc(C(=O)NC(=S)Nc2cc3oc4ccccc4c3cc2OC)c1	5	1.4µM*	-4%	u	0%
COc1ccc(C2=CC(c3cc(OC)c(OC)c(OC)c3)NC(=S)N2)cc1 (stereo not given)	4	13µM*	-5%	u	0%
O=P(O)(O)O[C@@H]1[C@H](O)[C@H](O)[C@@H](OP(=O)(O)O)[C@H](OP(=O)(O)O)[C@H]1O	x	-7%	x	2%	x
CS(=O)(=O)Nc1ccc(-c2n[nH]c(=S)n2-c2ccccc2)cc1	-7	u	1%	9%	0%
Cc1cc(C)c(C(=O)/C=C/c2cccs2)c(=O)[nH]1	-1	-17%	u	6%	-1%
COc1cc2[nH]c(=S)n(Cc3ccccc3)c(=O)c2cc1OC	-3	3.2µM*	-6%	5µM*	0%
FC(F)(F)c1ccccc1-n1c(-c2cnccn2)n[nH]c1=S	5	11µM*	u	-1%	0%
C#CCCCO/N=C1/C[C@@H](O)[C@@H](O)[C@@H]2[C@@H]3C(=O)N(C(C)(C)C)C(=O)[C@H]3CC[C@@H]12	x	-23%[10 µM]	x	8%[10 µM]	x
CNc1sc(C(=O)c2cccs2)c(N)c1-c1nc2ccccc2s1	-14	u	u	4µM*	u
CC1Sc2ccc(S(=O)(=O)CCC(=O)N3CCN(c4ccccc4)CC3)cc2NC1=O (stereo not given)	-3	12%	-16%	-10%	-1%
Cc1cc(C(F)(F)F)nn1CC(=O)NNC(=S)Nc1cccc(Cl)c1	-6	11µM*	-1%	u	0%
COc1cc(NS(=O)(=O)c2c(C)oc3c(F)c(F)c(F)c(F)c23)cc(OC)c1OC	2	82%	-10%	u	-1%
Fc1ccccc1CN(CCN1CCOCC1)C(=S)Nc1ccccc1Cl	-2	u	-10%	u	-1%
CCCCCCn1ccc(=N)cc1	-14	-36%	3.7µM*	7.1µM*	0%
CCOc1ccccc1Nc1nnc(SCC(=O)Nc2nc(-c3ccc(OC)cc3)cs2)s1	-7	-42%	-7%	2%	0%
COc1cccc(CN(C)C(=O)c2ccc(NS(=O)(=O)c3ccc4[nH]c(=O)[nH]c4c3)cc2)c1OC	-11	x	-4%	x	0%
COc1cc(C(=O)NC2CCCc3c2cnn3-c2ccccc2F)cc(OC)c1OC (stereo not given)	-16	-36%	u	5µM*	0%
SMILES	TSHR antagonist	RORgamma inh	ELG1 repair inh	VP16 counter	B2AR arrestin
N#CCCN(Cc1ccccc1)C(=S)Nc1ccccc1	4	-41%	0%	4%	0%
CCS(=O)(=O)C(C)(CCl)C(=O)Nc1ccc(C(=O)OC)cc1 (stereo not given)	-6	16%	u	1%	0%
O=C(CCc1nc(-c2ccccc2F)no1)Nc1ccc(Oc2ccccc2)cc1	-73*	u	u	0%	-1%
CCn1c(Cl)c(C=O)s/c1=N\S(=O)(=O)c1ccccc1	-98*	9%	u	-7%	-1%
Cc1nn(-c2ccc(F)cc2)c(Cl)c1C(=O)OC(C)C(=O)N(C)C1CCCCC1 (stereo not given)	-10	x	u	x	0%
CCOC(=O)C1=C(C)N(C)C(=S)NC1c1cccc(Cl)c1Cl (stereo not given)	-2	4µM*	u	u	0%
Brc1ccc(-c2nnc(-c3ccccc3Br)o2)cc1	-1	-8%	u	-24%	-1%
Cc1csc(C(C)N(C)C(=O)CCc2nnc(CCc3ccccc3)o2)n1 (stereo not given)	13	21%	0%	6%	0%
CCCCOC(=O)c1ccc(NC(C)=O)cc1	3	2%	u	14%	0%
Cn1c(=O)[nH]c(=O)c2c1nc(N1CCCCC1)n2C/C=N/Nc1ccc(C(=O)O)cc1	3	7.1µM*	u	u	0%
CN1c2ccccc2C(C)(C)C12C=Nc1c(ccc3ccccc13)O2 (stereo not given)	-4	u	u	20µM*	-1%
COc1cc(CN(C)Cc2cc(=O)oc3cc(C)c(Cl)cc23)ccc1OC(F)F	-24	u	-5%	-11%	0%
O=C(Nc1cccc(Br)c1)c1ccc2c(c1)SC1=NS(=O)(=O)CCN12	-14	x	u	x	0%
CCc1cc(C(=O)OC)c(NC(=O)CN2CCN(C(=O)c3ccco3)CC2)s1	5	7%	10µM*	-54%	-1%
COc1ccc2c(c1)CCc1cc(C(=O)N3CCN(c4ccc(N5CCOCC5)nn4)CC3)sc1-2	-12	10%	21µM*	1%	0%
CC(C)Cn1c(N)c(C(=O)COC(=O)c2cc(-c3ccccc3)nc3ccccc23)c(=O)n(C)c1=O	0	-5%	7.3µM*	-8%	3%
Oc1ccc(Br)cc1-c1nc2cnccn2c1NC1CCCCC1	31	13µM*	-11%	u	0%
CC1=NNC(=O)/C1=C\c1cn(-c2ccccc2)nc1-c1ccc(Cl)cc1	-13	5µM*	9.2µM*	3.2µM*	0%
S=C(NC1CCCCC1)N(CCc1nc2ccccc2[nH]1)C1CCCC1	-3	-120%	23µM*	u	0%
Cc1ccc(-c2cc(C(=O)N/N=C/c3c(C)nn(C)c3C)c3ccccc3n2)cc1C	-5	u	u	-6%	-1%
CCCCCCCCCCCCCc1ccco1	x	8%	x	1%	x
S=c1[nH]cc(-c2ccccc2)n1-c1cccc(Cl)c1	-40	2.5µM*	-9%	4.5µM*	-4%
